Test results published in PubChem BioAssay (NCI).
The panel holds about 79,000 compounds, 15% with a hit somewhere; the sample as a whole holds those more often. Calls of active or inactive are those of the source. No stated cut-off is given here; in the data, active means growth inhibition above about 70%; inactive means the rest.

Legend:
[1] = NCI Yeast Anticancer Drug Screen. Data for the rad52 strain (AID 147);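 further: 0% = growth of vehicle-treated control cultures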; conditions: S. cerevisiae rad52 mutant growth inhibition, hits give high values
Summary of the method: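 Growth of repair-deficient yeast cells was compared between compound-treated and vehicle-treated cultures to give percent inhibition.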

[2] = NCI Yeast Anticancer Drug Screen. Data for the wt1 strain (AID 149);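 further: 0% = growth of vehicle-treated wt1 cultures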; conditions: S. cerevisiae wt1 strain (SPY 50644) growth inhibition, hits give high values
Summary of the method: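 Growth inhibition read against vehicle controls after compound exposure of the wt1 yeast strain.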

[3] = NCI Yeast Anticancer Drug Screen. Data for the rad50EPP+ strain (AID 151);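 further: 0% = growth of vehicle-treated control cultures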; conditions: S. cerevisiae rad50 mutant strain, hits give high values
Summary of the method: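 Measured: growth inhibition of rad50EPP+ yeast. Reference: vehicle-treated controls. Screen uses strains with defined genetic alterations in DNA damage repair or cell cycle control.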

[4] = NCI Yeast Anticancer Drug Screen. Data for the rad50 strain (AID 155);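 further: 0% = growth of vehicle-only cultures of the same strain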; conditions: S. cerevisiae rad50 strain growth inhibition, hits give high values
Summary of the method: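 Readout: growth inhibition relative to vehicle-treated cultures. Compound exposure was carried out in a genetically defined yeast strain deficient in DNA damage repair.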

[5] = NCI Yeast Anticancer Drug Screen. Data for the mec2-1 strain (AID 157); conditions: S. cerevisiae mec2-1 strain, hits give high values
Summary of the method: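 Compounds were applied to mec2-1 yeast cells. Their growth was then compared with that of vehicle-treated cultures to give growth inhibition.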

[6] = NCI Yeast Anticancer Drug Screen. Data for the rad14 strain (AID 159);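 further: 0% = growth of vehicle-treated control cultures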; conditions: S. cerevisiae rad14 strain growth inhibition, hits give high values
Summary of the method: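 Growth inhibition vs vehicle controls; genetically altered yeast strain (DNA damage repair defect) treated with test compounds.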

[7] = NCI Yeast Anticancer Drug Screen. Data for the sgs1 mgt1 strain (AID 161);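 further: 0% = growth of cultures given vehicle only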; conditions: S. cerevisiae sgs1 mgt1 strain, hits give high values
Summary of the method: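 Percent growth inhibition was derived by comparing compound-exposed mutant yeast with vehicle-exposed cultures. The strain carries alterations in DNA damage repair.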

[8] = NCI Yeast Anticancer Drug Screen. Data for the CLN2oe strain (AID 163);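 further: 0% = growth of vehicle-only control cultures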; conditions: S. cerevisiae CLN2oe strain, hits give high values
Summary of the method: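 Cells of an engineered yeast line with disturbed cell-cycle regulation are treated with compound. Inhibition of growth is then calculated relative to the vehicle-treated reference.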

[9] = NCI Yeast Anticancer Drug Screen. Data for the cln2 rad14 strain (AID 165);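 further: 0% = growth equal to vehicle treated cultures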; conditions: S. cerevisiae cln2 rad14 strain, hits give high values
Summary of the method: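 Strain: cln2 rad14 yeast, altered in cell cycle control and DNA damage repair. Read-out: growth inhibition vs vehicle.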

[10] = NCI Yeast Anticancer Drug Screen. Data for the bub3 strain (AID 167); conditions: S. cerevisiae bub3 mutant strain, hits give high values
Summary of the method: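 Readout: yeast growth inhibition, expressed relative to vehicle-only wells. The test organism is a mutant strain from a panel with lesions in DNA repair or checkpoint genes.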

[11] = NCI Yeast Anticancer Drug Screen. Data for the wt2 strain (AID 169);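 further: 0% = growth of vehicle-treated yeast cultures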; conditions: S. cerevisiae wt2 strain growth inhibition, hits give high values
Summary of the method: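 Growth of compound-treated yeast is measured and expressed as inhibition relative to vehicle-only controls.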

[12] = NCI Yeast Anticancer Drug Screen. Data for the sgs1 strain (AID 173);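 further: 0% = growth of vehicle-only control cultures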; conditions: S. cerevisiae sgs1 mutant, hits give high values
Summary of the method: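 Strain with an altered DNA repair or cell cycle pathway exposed to compound. Growth then measured. Value = inhibition versus vehicle control.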

[13] = NCI Yeast Anticancer Drug Screen. Data for the rad18 strain (AID 177); conditions: S. cerevisiae rad18 mutant growth inhibition, hits give high values
Summary of the method: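 DNA-repair-defective yeast; compound treatment; growth inhibition scored against vehicle.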

[14] = NCI Yeast Anticancer Drug Screen. Data for the mgt1 strain (AID 153); conditions: S. cerevisiae mgt1 mutant growth inhibition, hits give high values
Summary of the method: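 Compounds were applied to mgt1 mutant yeast, and growth was then compared against vehicle-treated control cultures to give percent inhibition.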

[15] = at 5.0 µM (retest, dose inferred, filed as 0.5)
[16] = at 50.0 µM (retest, dose inferred, filed as 5.0)

Measured: growth inhibition

CC1OCC2OC(C)OC(C3C4=C(CC(C)(C)CC4=O)OC4=C3C(=O)CC(C)(C)C4)C2O1 (stereo not given)
inactive: [1]; at 1.2 µM 0% | [1]; at 3.7 µM 4% | [1]; at 11.0 µM 17% | [1]; at 33.0 µM 38% | [1]; at 100.0 µM 56% | [2]; at 1.2 µM -2% | [2]; at 3.7 µM 2% | [2]; at 11.0 µM 6% | [2]; at 33.0 µM 24% | [2]; at 100.0 µM 45% | [3]; at 1.2 µM -3% | [3]; at 3.7 µM -5% | [3]; at 11.0 µM -4% | [3]; at 33.0 µM -1% | [3]; at 100.0 µM 1% | [4]; at 1.2 µM 7% | [4]; at 3.7 µM -32% | [4]; [15] 10% | [4]; at 11.0 µM 49% | [4]; at 33.0 µM 61% | [4]; [16] 57% | [5]; at 1.2 µM 0% | [5]; at 3.7 µM 3% | [5]; [15] 7% | [5]; at 11.0 µM 12% | [5]; at 33.0 µM 28% | [5]; [16] -18% | [5]; at 50.0 µM 27.4% | [5]; at 100.0 µM 46% | [6]; at 1.2 µM -1% | [6]; at 3.7 µM -1% | [6]; at 11.0 µM 5% | [6]; at 33.0 µM 18% | [6]; at 100.0 µM 41% | [7]; [15] 5% | [7]; [16] 37% | [7]; at 50.0 µM 40.7% | [8]; at 1.2 µM -2% | [8]; at 3.7 µM -4% | [8]; at 11.0 µM -2% | [8]; at 33.0 µM -2% | [8]; at 100.0 µM -3% | [9]; [15] 5% | [9]; [16] 15% | [9]; at 50.0 µM 3.55% | [10]; at 1.2 µM 1% | [10]; at 3.7 µM 2% | [10]; [15] -46% | [10]; at 11.0 µM 7% | [10]; at 33.0 µM 29% | [10]; [16] 32% | [10]; at 50.0 µM 57.8% | [10]; at 100.0 µM 66% | [11]; at 1.2 µM -1% | [11]; at 3.7 µM 9% | [11]; at 11.0 µM 1% | [11]; at 33.0 µM 4% | [11]; at 100.0 µM 23% | [12]; at 1.2 µM -2% | [12]; at 3.7 µM 1% | [12]; at 11.0 µM 9% | [12]; at 33.0 µM 32% | [12]; at 100.0 µM 65% | [13]; at 1.2 µM 3% | [13]; at 3.7 µM 18% | [13]; at 11.0 µM 43%
active: [4]; at 50.0 µM 82.2% | [4]; at 100.0 µM 80% | [13]; at 33.0 µM 78% | [13]; at 100.0 µM 91%

CC(C)/C(Cl)=N\OC(=O)Nc1cccc(Cl)c1
active: [5]; at 50.0 µM 87.8%
inactive: [1]; at 1.2 µM -4% | [1]; at 3.7 µM -7% | [1]; at 11.0 µM -4% | [1]; at 33.0 µM -3% | [1]; at 100.0 µM -2% | [2]; at 1.2 µM -2% | [2]; at 3.7 µM 0% | [2]; at 11.0 µM -1% | [2]; at 33.0 µM -2% | [2]; at 100.0 µM 1% | [14]; at 1.2 µM -1% | [14]; at 3.7 µM -3% | [14]; at 11.0 µM 12% | [14]; at 33.0 µM -26% | [14]; at 100.0 µM 0% | [4]; at 1.2 µM -2% | [4]; at 3.7 µM -5% | [4]; [15] 8% | [4]; at 11.0 µM -26% | [4]; at 33.0 µM -1% | [4]; [16] 47% | [4]; at 50.0 µM 69.5% | [4]; at 100.0 µM 3% | [5]; at 1.2 µM 0% | [5]; at 3.7 µM 0% | [5]; [15] -17% | [5]; at 11.0 µM 2% | [5]; at 33.0 µM 2% | [5]; [16] 30%
